Unmarked numbers belong to inactive results. Calls of active or inactive are those of the source. Calls follow the shape of the dose curve; as a rule, active = well fitted curve in the direction sought with a large enough effect in the repeat runs; inconclusive = weak or mixed curves; inactive = flat fitted curve, though single readings scatter.
Assay: qHTS assay to test for compound auto fluorescence at 535 nm (green) in HEK293 cells (AID 720680)
Details: green autofluorescence 485/535 nm; series mostly up to 91.3 µM; fluorescence, % of fluorescein: at the top concentration
From the text: U.S. Tox21 Program National Center for Advancing Translational Sciences [NCATS] NIH Chemical Genomics Center [NCGC] U.S. Environmental Protection Agency [EPA] National Institutes of Environmental Health Sciences [NIEHS] National Toxicology Program [NTP] U.S. Food and Drug Administration [FDA] Tox21 Assay Overview: Compound auto fluorescence often interferes with screening of the compound library against various biological targets and signaling pathways. Some of these compounds may have fluorophoric properties. Such properties may interfere with the assay outputs resulting in false positives and/or negatives. To decrease such complications and ensure the compound activities are relevant in terms of biological response, the Tox21 10K compound library was screened for auto fluorescence. From the fluorophores used as reporter signals in our screening assays, the auto fluorescence equivalencies of compounds against three fluorophores have been evaluated: Triamterene, Fluorescein and Rose Bengal sodium for blue, green and red fluorescence, respectively. The fluorescence intensities were measured using Excitation/Emission wavelengths at 405/460nm, 485/535nm and 540/590nm for blue, green and red labels, respectively. This assay includes the green fluorescence data.
Tox21 Assay Protocol Summary: 2,000 HEK293 cells in 5 uL of culture medium containing 10% dialyzed FBS per well were dispensed into black wall/clear bottom 1536-well plates using a Multidrop Combi Dispenser (Thermo Scientific). The assay plates were incubated for 4-5 hr at 37C to allow cell attachment to the well bottom, followed by the transfer of 23 nL compound or DMSO vehicle by a pintool work station (Kalypsys, San Diego, CA). After the assay plates were incubated overnight at 37C and 5% CO2, fluorescence intensities in the assay plates were measured by an Envision (PerkinElmer, Shelton, CT) plate reader using three labels for measuring blue, green and red fluorescence at […] 460, 535 and 590nm respectively.
% is scaled to controls: 0 for no effect and ±100 for the full control effect.

SMILES | outcome | fluorescence, % of fluorescein [%]
COCC(C)N (stereo not given) | inactive | –
CC(=O)Oc1ccccc1C(=O)O | inactive | –
Cc1c(N(C)C)c(=O)n(-c2ccccc2)n1C | inactive | –
O=C(OCc1ccccc1)c1ccccc1 | inactive | –
NC(=O)N/N=C/c1ccc([N+](=O)[O-])o1 | inactive | –
Oc1cccc(O)c1 | inactive | –
CCCCCCCCOc1ccc(C(=O)c2ccccc2)c(O)c1 | inactive | –
CCCCCCCCCCCCCCCCCC(=O)OCC(O)CO (stereo not given) | inactive | –
COc1ccccc1NC(=O)CC(C)=O | inactive | –
C1CNCCN1 | inactive | –
CCn1cc(C(=O)O)c(=O)c2ccc(C)nc21 | inactive | –
CCCCCCCC(=O)OCC(O)CO (stereo not given) | inactive | –
NC(=O)N1c2ccccc2C=Cc2ccccc21 | inactive | –
COc1cc2c(c(OC)c1OC)-c1ccc(OC)c(=O)cc1[C@@H](NC(C)=O)CC2 | inactive | –
COC1=CC(=O)C[C@@H](C)[C@]12Oc1c(Cl)c(OC)cc(OC)c1C2=O | inactive | –
CC(C)Cc1ccc(C(C)C(=O)O)cc1 (stereo not given) | inactive | –
CCCCNC(=O)NS(=O)(=O)c1ccc(N)cc1 | inactive | –
C=CC(=O)NC(C)(C)CS(=O)(=O)O | inactive | –
Nc1ccc(N=Nc2ccccc2)c(N)n1 | inactive | –
CC(C)=CCC/C(C)=C/CO | inactive | –

SMILES | outcome | fluorescence, % of fluorescein [%]
COC(=O)c1ccc(O)cc1 | inactive | –
NC(=O)OCC(COC(N)=O)c1ccccc1 | inactive | –
COc1ccc(C(=O)c2ccccc2)c(O)c1 | inactive | –
CCCCC/C(C=O)=C\c1ccccc1 | inactive | –
O=C1OC(c2ccc(O)cc2)(c2ccc(O)cc2)c2ccccc21 | inactive | –
Cc1cccc2ccccc12 | inactive | –
COCCOCCOC | inactive | –
CC(=O)OC/C=C(C)/C=C/C=C(C)/C=C/C1=C(C)CCCC1(C)C | inactive | –
OC[C@@H](O)[C@@H](O)[C@H](O)[C@H](O)CO | inactive | –
CC(O)COc1ccccc1 (stereo not given) | inactive | –
C#C[C@]1(O)CC[C@H]2[C@@H]3CCC4=CC(=O)CC[C@@H]4[C@H]3CC[C@@]21CC | inactive | –
CN(C)Cc1cc(CN(C)C)c(O)c(CN(C)C)c1 | inactive | –
O=C(O)Cc1cccc2ccccc12 | inactive | –
C/C=C/c1ccc(O)c(OC)c1 | inactive | –
O=c1cc[nH]c(=O)[nH]1 | inactive | –
O=C(O)CN(CC(=O)O)CC(=O)O | inactive | –
COc1ccccc1O | inactive | –
CC1=NN(c2ccccc2)C(=O)C1 | inactive | –
NC(=O)c1ccc([N+](=O)[O-])cc1Cl | inactive | –
CCCCOC(=O)CCCCCCCCC(=O)OCCCC | – | -0.0099
